Assay results taken from PubChem BioAssay (Tox21).
Records with an inconclusive call do not appear. Calls of active or inactive are those of the source. Unless noted, the call rests on the fitted dose curve; in most records, active means well fitted curve in the direction sought with a large enough effect in the repeat runs; inconclusive means weak or mixed curves; inactive means flat fitted curve, though single readings scatter.

Tests used:
[1] = qHTS assay to test for compound auto fluorescence at 535 nm (green) in HEK293 cells (AID 720680)
[2] = qHTS assay to test for compound auto fluorescence at 460 nm (blue) in HEK293 cell free culture (AID 720681)
Method in brief: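 Compounds were added to cell-free DMEM with 10% FBS and fluorescence read directly. The blue channel used 405 nm excitation and 460 nm emission, with triamterene as the reference fluorophore.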

[3] = qHTS assay to test for compound auto fluorescence at 535 nm (green) in HEK293 cell free culture (AID 720682)
Method in brief: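 Steps: dispense DMEM/10% FBS into empty wells; pin in compound or DMSO; measure fluorescence at 485/535 nm. Values are fluorescein equivalents.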

[4] = qHTS assay to test for compound auto fluorescence at 590 nm (red) in HEK293 cell free culture (AID 720683)
Method in brief: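 Cell-free wells of DMEM with 10% FBS received compound, and intrinsic fluorescence was read at excitation/emission 540/590 nm. Values expressed as equivalence to Rose Bengal sodium.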

[5] = qHTS assay to test for compound auto fluorescence at 590 nm (red) in HepG2 cell free culture (AID 720684)
Method in brief: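 Auto fluorescence equivalency versus Rose Bengal sodium, red channel Ex/Em 540/590 nm; compounds in cell-free MEM/10% FBS; DMSO vehicle control.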

[6] = qHTS assay to test for compound auto fluorescence at 460 nm (blue) in HepG2 cell free culture (AID 720685)
Method in brief: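 Cell-free plates of MEM plus 10% FBS received 23 nL compound or DMSO vehicle; blue-channel (405/460 nm) intensity scored against triamterene as reference fluorophore.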

[7] = qHTS assay to test for compound auto fluorescence at 535 nm (green) in HepG2 cell free culture (AID 720686)
[8] = qHTS assay to test for compound auto fluorescence at 460 nm (blue) in HepG2 cells (AID 720687)
Method in brief: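 HepG2 cells in MEM with 10% FBS, attached overnight at 37 C, were exposed to compound or DMSO for 1 hr at 37 C, 5% CO2. Blue fluorescence was read at 405/460 nm, with triamterene as reference fluorophore.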

[9] = biological target: Glucocorticoid receptor (Homo sapiens) (UniProt P04150); assay: qHTS assay to identify small molecule agonists of the glucocorticoid receptor (GR) signaling pathway (AID 720691; active means well fitted activation curve with a large enough effect in the signal ratio in the repeat runs, not every such curve was filed as active; the % refers to the signal ratio)
Method in brief: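 HeLa GR-bla reporter line; cells pre-incubated 4 h, compound in DMSO 18 h at 37 C; LiveBLAzer B/G FRET substrate 2 h RT; fluorescence intensity read-out.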

[10] = biological target: Glucocorticoid receptor (Homo sapiens) (UniProt P04150); assay: qHTS assay to identify small molecule antagonists of the glucocorticoid receptor (GR) signaling pathway (AID 720692; active means well fitted inhibition curve with a large enough effect in the signal ratio in the repeat runs, not every such curve was filed as active; the % refers to the signal ratio)
Method in brief: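 Read-out: beta-lactamase FRET substrate fluorescence, 2 h at room temperature, in HeLa cells stably carrying a GRE-driven bla reporter. Compounds were co-incubated with 5 nM dexamethasone agonist (final) for 18 h at 37 C.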
On the % scale 0 is the no-effect control and ±100 the full control effect.

Chain of Glucocorticoid receptor (Homo sapiens) (P04150 whole entry, looked up): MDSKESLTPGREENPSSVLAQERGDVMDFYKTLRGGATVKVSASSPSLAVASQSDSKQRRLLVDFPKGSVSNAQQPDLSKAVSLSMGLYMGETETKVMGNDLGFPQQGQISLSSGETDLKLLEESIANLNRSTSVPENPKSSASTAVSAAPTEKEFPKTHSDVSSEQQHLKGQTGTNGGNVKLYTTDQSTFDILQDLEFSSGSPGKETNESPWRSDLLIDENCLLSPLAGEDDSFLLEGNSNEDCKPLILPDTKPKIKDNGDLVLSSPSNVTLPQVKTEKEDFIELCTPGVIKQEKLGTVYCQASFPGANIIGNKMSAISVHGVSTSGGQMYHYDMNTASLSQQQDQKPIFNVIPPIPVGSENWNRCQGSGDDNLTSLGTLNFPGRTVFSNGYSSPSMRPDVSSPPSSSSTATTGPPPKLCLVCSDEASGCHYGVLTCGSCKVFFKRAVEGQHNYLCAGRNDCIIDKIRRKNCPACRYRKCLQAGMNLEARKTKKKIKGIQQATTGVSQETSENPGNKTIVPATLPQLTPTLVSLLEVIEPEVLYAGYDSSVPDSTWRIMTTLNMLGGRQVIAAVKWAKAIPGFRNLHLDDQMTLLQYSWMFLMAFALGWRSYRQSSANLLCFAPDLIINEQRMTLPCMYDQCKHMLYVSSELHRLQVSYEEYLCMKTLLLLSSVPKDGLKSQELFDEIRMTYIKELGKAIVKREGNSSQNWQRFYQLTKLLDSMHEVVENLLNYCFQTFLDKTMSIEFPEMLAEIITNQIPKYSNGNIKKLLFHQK

O/N=C/C=N/O
inactive: outcome [1] | outcome [2] | outcome [3] | outcome [4] | outcome [5] | outcome [6] | outcome [7] | outcome [8] | Potency [9] | outcome [10]

CCCC(=O)Nc1ccc(OCC(O)CNC(C)C)c(C(C)=O)c1 (configuration not stated)
inactive: fluorescence, % of fluorescein [1] -0.0845% [at 18.6 µM] | fluorescence, % of fluorescent control [2] 0.175% [at 18.6 µM] | activity change [3] -0.021% [at 18.6 µM] | fluorescence, % of fluorescent control [4] 0.214% [at 18.6 µM] | fluorescence, % of Rose Bengal [5] -0.252% [at 18.6 µM] | fluorescence, % of fluorescent control [6] -0.0068% [at 18.6 µM] | fluorescence, % of fluorescein control [7] -0.0602% [at 18.6 µM] | fluorescence, % of fluorescent control [8] 0.0344% [at 18.6 µM] | Potency [9] | outcome [10]

CC(=O)O[C@H]1C[C@@H]2CC[C@@]1(C)C2(C)C
inactive: outcome [1] | outcome [2] | outcome [3] | outcome [4] | outcome [5] | outcome [6] | outcome [7] | outcome [8] | Potency [9] | outcome [10]

CCCCOCC(C)O (configuration not stated)
inactive: outcome [1] | outcome [2] | outcome [3] | outcome [4] | outcome [5] | outcome [6] | outcome [7] | outcome [8] | Potency [9] | outcome [10]

CC(C)C1OCCN1CCOC(=O)NCCCCCCNC(=O)OCCN1CCOC1C(C)C (configuration not stated)
inactive: outcome [1] | outcome [2] | outcome [3] | outcome [4] | outcome [5] | outcome [6] | outcome [7] | outcome [8] | Potency [9] | outcome [10]

Cc1c(N)cccc1Cl
inactive: outcome [1] | outcome [2] | outcome [3] | outcome [4] | outcome [5] | outcome [6] | outcome [7] | outcome [8] | Potency [9] | outcome [10]

CC(C)CO
inactive: outcome [1] | outcome [2] | outcome [3] | outcome [4] | outcome [5] | outcome [6] | outcome [7] | outcome [8] | Potency [9] | outcome [10]

CC(=O)Nc1ccc(OC(=O)c2ccccc2OC(C)=O)cc1
inactive: outcome [1] | outcome [2] | outcome [3] | outcome [4] | outcome [5] | outcome [7] | outcome [8] | Potency [9]

COC(C)(OC)OC
inactive: outcome [1] | outcome [2] | outcome [3] | outcome [4] | outcome [5] | outcome [7] | outcome [8] | Potency [9] | outcome [10]

CCCC(=O)OC/C=C(\C)CCC=C(C)C
inactive: outcome [1] | outcome [2] | outcome [3] | outcome [4] | outcome [5] | outcome [6] | outcome [7] | outcome [8] | Potency [9] | outcome [10]

CC1(C)[C@H]2CC[C@](C)(C2)[C@H]1O
inactive: outcome [1] | outcome [2] | outcome [3] | outcome [4] | outcome [5] | outcome [7] | outcome [8]

CCCCCCCCCOC(=O)CCCCC(=O)OCCCCCCC
inactive: outcome [1] | outcome [2] | outcome [3] | outcome [4] | outcome [5] | outcome [7] | outcome [8] | Potency [9] | outcome [10]

Fc1ccccc1
inactive: outcome [1] | outcome [2] | outcome [3] | outcome [4] | outcome [5] | outcome [7] | outcome [8] | Potency [9] | outcome [10]

CC(C)=CCC/C(C)=C/COC=O
inactive: outcome [1] | outcome [2] | outcome [3] | outcome [4] | outcome [5] | outcome [7] | outcome [8]

O=C(CN1CCNCC1)NC1CCCCC1
inactive: outcome [1] | outcome [2] | outcome [3] | outcome [4] | outcome [5] | outcome [6] | outcome [7] | outcome [8] | Potency [9] | outcome [10]

CCOC(=O)CC1(C)OCC(C)O1 (configuration not stated)
inactive: outcome [1] | outcome [2] | outcome [3] | outcome [4] | outcome [5] | outcome [7] | outcome [8]

Cc1c(Cl)cccc1Cl
inactive: outcome [1] | outcome [2] | outcome [3] | outcome [4] | outcome [5] | outcome [7] | outcome [8] | Potency [9] | outcome [10]

CC(C)c1ccc(C=O)cc1
inactive: outcome [1] | outcome [2] | outcome [3] | outcome [4] | outcome [5] | outcome [6] | outcome [7] | outcome [8] | Potency [9] | outcome [10]

CC1=C(C(=O)O)N2C(=O)[C@@H](NC(=O)[C@H](N)C3=CCC=CC3)[C@H]2SC1
inactive: outcome [1] | outcome [2] | outcome [3] | outcome [4] | outcome [5] | outcome [7] | outcome [8] | Potency [9] | outcome [10]

CCCCCc1cccc(=O)o1
inactive: outcome [1] | outcome [2] | outcome [3] | outcome [4] | outcome [6] | outcome [7] | outcome [8]

C=CC/C=C/C
inactive: outcome [1] | outcome [2] | outcome [3] | outcome [4] | outcome [5] | outcome [7] | outcome [8] | Potency [9] | outcome [10]

N#CCC(=O)NN
inactive: outcome [1] | outcome [2] | outcome [3] | outcome [4] | outcome [5] | outcome [6] | outcome [7] | outcome [8] | Potency [9] | outcome [10]

CC(C)NCC(O)c1ccc2ccccc2c1 (configuration not stated)
inactive: outcome [1] | outcome [2] | outcome [3] | outcome [4] | outcome [5] | outcome [7] | outcome [8] | Potency [9] | outcome [10]

CC(=O)O[C@@H]1CC2CCC1(C)C2(C)C (some centres not stated)
inactive: outcome [1] | outcome [2] | outcome [3] | outcome [4] | outcome [5] | outcome [7] | outcome [8] | Potency [9] | outcome [10]

COc1nc(N)nc2nc[nH]c12
inactive: outcome [1] | outcome [2] | outcome [3] | outcome [4] | outcome [5] | outcome [7] | outcome [8] | Potency [9] | outcome [10]
